The results in this text go back to PubChem BioAssay (EPA / NIEHS).

Calls of active or inactive are those of the source. How the source made its calls: active means hit-call score of the fitted dose curve at least 0.9, where 1 is the maximum; inactive means score below 0.9.

In general, AC50 refers to the concentration at which the activity in the assay is half-maximal.

Read-out in the first assay: not listed separately
Description: BSK_BT_Bcell_Proliferation: Viability Assessment in the BioMAP Diversity Plus: BT Assay for B cell Proliferation (AID 2284227). Conditions: primary human B cells with PBMC. A digest of the protocol: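 Human B cells co-cultured with PBMC were dosed with test chemicals and relative cell number was quantified by SRB staining at 72 h. Cells were fixed in 10% TCA, stained with 0.1% SRB and read at 560 nm. Activity was fitted in the positive direction against DMSO.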
With `CC1CCC(C(C)CS)CC1S` (configuration not stated), the result was inactive.

In the case of `O=C(O)c1cn(-c2ccc(F)cc2)c2cc(N3CCNCC3)c(F)cc2c1=O`, the outcome was inactive.

As for `CC(C)Oc1ccccc1O`, the outcome was inactive.

As to `CC1COc2ccccc2N1C(=O)C(Cl)Cl` (configuration not stated), the AC50 was 14.1 µM (active).

As for `Nc1cc([N+](=O)[O-])ccc1Cl`, the outcome was inactive.

With `CCCCCCCCCC=O`, the outcome was inactive.

Regarding `O=C(O)c1cn(C2CC2)c2cc(N3CCNCC3)c(F)cc2c1=O`, the result was inactive.

As for `CCCCC(CC)COC(=O)/C=C\C(=O)OCC(CC)CCCC` (configuration not stated), the AC50 is 20 µM (active).

`CCCCCCCCC=O`: the outcome was inactive.

For the compound `CN(CCOc1ccc(CC2SC(=O)NC2=O)cc1)c1ccccn1` (configuration not stated), the outcome was inactive.

As for `CC(C)c1ccc(C(C)C)cc1`, the outcome was inactive.

Regarding `CC(=O)/C=C/C1=C(C)CCCC1(C)C`, the result was inactive.

Read-out in the next assay: Interleukin 6 (IL6), IL6 (gene 3569)
Description: BSK_BT_xIL6: BioMAP Diversity Plus: BT Assay for Interleukin 6 (IL6) Biomarker Activity (AID 2284228). Conditions: primary human B cells with PBMC. In outline: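 IL-6 secretion measured (Luminex xMAP) in human primary B cell + PBMC co-culture at 24 h of chemical exposure; DMSO served as negative control and activity baseline, with curves fitted for increase.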
For `CC1CCC(C(C)CS)CC1S` (configuration not stated), the outcome was inactive.

Take `O=C(O)C[C@H](O)C[C@H](O)/C=C/c1c(C2CC2)nc2ccccc2c1-c1ccc(F)cc1`: the outcome was inactive.

In the case of `O=C(O)c1cn(-c2ccc(F)cc2)c2cc(N3CCNCC3)c(F)cc2c1=O`, the outcome was inactive.

Turning to `CC(C)Oc1ccccc1O`, the result was inactive.

Consider `CC1COc2ccccc2N1C(=O)C(Cl)Cl` (configuration not stated), for which the result was inactive.

As to `Nc1cc([N+](=O)[O-])ccc1Cl`, the outcome was inactive.

In the case of `CCCCCCCCCC=O`, the outcome was inactive.

With `O=C(O)c1cn(C2CC2)c2cc(N3CCNCC3)c(F)cc2c1=O`, the result was inactive.

Regarding `CCCCC(CC)COC(=O)/C=C\C(=O)OCC(CC)CCCC` (configuration not stated), the AC50 was 11.2 µM (active).

`CCCCCCCCC=O`: the result was inactive.

Take `CN(CCOc1ccc(CC2SC(=O)NC2=O)cc1)c1ccccn1` (configuration not stated): the outcome was inactive.

For the compound `CC(C)c1ccc(C(C)C)cc1`, the outcome was inactive.

Take `CC(=O)/C=C/C1=C(C)CCCC1(C)C`: the outcome was inactive.

Read-out in a further assay: Interleukin 17A (IL17A), IL17A (gene 3605)
Description: BSK_BT_xIL17A: BioMAP Diversity Plus: BT Assay for Interleukin 17A (IL17A) Biomarker Activity (AID 2284229). Conditions: primary human B cells with PBMC. In outline:
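Human primary B cells plus PBMC, treated 24 h with chemicals; supernatant IL-17A quantified on Luminex xMAP beads. Gain of signal over DMSO control scored as activity.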
Turning to `CC1CCC(C(C)CS)CC1S` (configuration not stated), the result was inactive.

Regarding `O=C(O)C[C@H](O)C[C@H](O)/C=C/c1c(C2CC2)nc2ccccc2c1-c1ccc(F)cc1`, the concentration at half-maximal activity (AC50) was 2.42 µM (active).

As to `O=C(O)c1cn(-c2ccc(F)cc2)c2cc(N3CCNCC3)c(F)cc2c1=O`, the outcome was inactive.

`CC(C)Oc1ccccc1O`: the result was inactive.

Consider `CC1COc2ccccc2N1C(=O)C(Cl)Cl` (configuration not stated), for which the result was inactive.

As to `Nc1cc([N+](=O)[O-])ccc1Cl`, the outcome was inactive.

Regarding `CCCCCCCCCC=O`, the outcome was inactive.

Regarding `O=C(O)c1cn(C2CC2)c2cc(N3CCNCC3)c(F)cc2c1=O`, the result was inactive.

For the compound `CCCCC(CC)COC(=O)/C=C\C(=O)OCC(CC)CCCC` (configuration not stated), the outcome was inactive.

Turning to `CCCCCCCCC=O`, the result was inactive.

`CN(CCOc1ccc(CC2SC(=O)NC2=O)cc1)c1ccccn1` (configuration not stated): the outcome was inactive.

Consider `CC(C)c1ccc(C(C)C)cc1`, for which the outcome was inactive.

For the compound `CC(=O)/C=C/C1=C(C)CCCC1(C)C`, the outcome was inactive.

Read-out in a further assay: Vascular cell adhesion molecule 1 (VCAM1), VCAM1 (gene 7412)
In words: BSK_MyoF_VCAM1: BioMAP Diversity Plus: MyoF Assay for Vascular cell adhesion molecule 1 (VCAM1) Biomarker Activity (AID 2284231). Conditions: primary human lung fibroblasts. A digest of the protocol: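 VCAM-1 levels, lung fibroblasts, ELISA, 24 h exposure, increase scored relative to DMSO.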
For the compound `CC1CCC(C(C)CS)CC1S` (configuration not stated), the AC50 is 8.17 µM (active).

On to `O=C(O)C[C@H](O)C[C@H](O)/C=C/c1c(C2CC2)nc2ccccc2c1-c1ccc(F)cc1`, for which the result was inactive.

As for `O=C(O)c1cn(-c2ccc(F)cc2)c2cc(N3CCNCC3)c(F)cc2c1=O`, the outcome was inactive.

As to `CC(C)Oc1ccccc1O`, the result was inactive.

Regarding `CC1COc2ccccc2N1C(=O)C(Cl)Cl` (configuration not stated), the AC50 was 20 µM (active).

With `Nc1cc([N+](=O)[O-])ccc1Cl`, the result was inactive.

`CCCCCCCCCC=O`: the result was inactive.

Turning to `O=C(O)c1cn(C2CC2)c2cc(N3CCNCC3)c(F)cc2c1=O`, the result was inactive.

Consider `CCCCC(CC)COC(=O)/C=C\C(=O)OCC(CC)CCCC` (configuration not stated), for which the result was inactive.

As for `CCCCCCCCC=O`, the result was inactive.

With `CN(CCOc1ccc(CC2SC(=O)NC2=O)cc1)c1ccccn1` (configuration not stated), the AC50 is 3.97 µM (active).

Take `CC(C)c1ccc(C(C)C)cc1`: the outcome was inactive.

`CC(=O)/C=C/C1=C(C)CCCC1(C)C`: the result was inactive.

Read-out in the next assay: Collagen I, COL1A1 (gene 1277)
Description: BSK_MyoF_CollagenI: BioMAP Diversity Plus: MyoF Assay for Collagen I Biomarker Activity (AID 2284238). The note with it: primary human lung fibroblasts. In outline: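 Measured by ELISA: Collagen I from human lung fibroblasts 24 h after compound addition, analysed for signal gain with DMSO as baseline; overt toxicity read from SRB staining of parallel cultures at the same time.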
For the compound `CC1CCC(C(C)CS)CC1S` (configuration not stated), the AC50 was 5.96 µM (active).

For `O=C(O)C[C@H](O)C[C@H](O)/C=C/c1c(C2CC2)nc2ccccc2c1-c1ccc(F)cc1`, the result was inactive.

`O=C(O)c1cn(-c2ccc(F)cc2)c2cc(N3CCNCC3)c(F)cc2c1=O`: the result was inactive.

For `CC(C)Oc1ccccc1O`, the result was inactive.

In the case of `CC1COc2ccccc2N1C(=O)C(Cl)Cl` (configuration not stated), the AC50 is 14.4 µM (active).

In the case of `Nc1cc([N+](=O)[O-])ccc1Cl`, the result was inactive.

`CCCCCCCCCC=O`: the outcome was inactive.

With `O=C(O)c1cn(C2CC2)c2cc(N3CCNCC3)c(F)cc2c1=O`, the result was inactive.

Consider `CCCCC(CC)COC(=O)/C=C\C(=O)OCC(CC)CCCC` (configuration not stated), for which the outcome was inactive.

As for `CCCCCCCCC=O`, the outcome was inactive.

On to `CN(CCOc1ccc(CC2SC(=O)NC2=O)cc1)c1ccccn1` (configuration not stated), for which the AC50 was 0.016 µM (active).

For `CC(C)c1ccc(C(C)C)cc1`, the outcome was inactive.

For `CC(=O)/C=C/C1=C(C)CCCC1(C)C`, the result was inactive.

Read-out in the next assay: Interleukin 17F (IL17F), IL17F (gene 112744)
Description: BSK_BT_xIL17F: BioMAP Diversity Plus: BT Assay for Interleukin 17F (IL17F) Biomarker Activity (AID 2284243). The note with it: primary human B cells with PBMC. In outline:
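Luminex readout of IL-17F secretion, 24 h; cells: human B cells with PBMC; positive-direction analysis, DMSO control.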
With `CC1CCC(C(C)CS)CC1S` (configuration not stated), the outcome was inactive.

`O=C(O)C[C@H](O)C[C@H](O)/C=C/c1c(C2CC2)nc2ccccc2c1-c1ccc(F)cc1`: the AC50 is 3.26 µM (active).

On to `O=C(O)c1cn(-c2ccc(F)cc2)c2cc(N3CCNCC3)c(F)cc2c1=O`, for which the outcome was inactive.

In the case of `CC(C)Oc1ccccc1O`, the outcome was inactive.

Consider `CC1COc2ccccc2N1C(=O)C(Cl)Cl` (configuration not stated), for which the outcome was inactive.

For the compound `Nc1cc([N+](=O)[O-])ccc1Cl`, the result was inactive.

Regarding `CCCCCCCCCC=O`, the outcome was inactive.

For the compound `O=C(O)c1cn(C2CC2)c2cc(N3CCNCC3)c(F)cc2c1=O`, the result was inactive.

In the case of `CCCCC(CC)COC(=O)/C=C\C(=O)OCC(CC)CCCC` (configuration not stated), the outcome was inactive.

In the case of `CCCCCCCCC=O`, the outcome was inactive.

In the case of `CN(CCOc1ccc(CC2SC(=O)NC2=O)cc1)c1ccccn1` (configuration not stated), the outcome was inactive.

On to `CC(C)c1ccc(C(C)C)cc1`, for which the result was inactive.

With `CC(=O)/C=C/C1=C(C)CCCC1(C)C`, the result was inactive.
